High-throughput results from PubChem.
CHT allo act: allosterically activates the human high affinity choline transporter. Q9GZV3. CHT-expressing cells, membrane potential dye, choline EC20; active compounds read high; LV-AA mutant CHT in HEK293 cells. B-score at 10 µM. 0.49% of 310,000 active;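 active = initial fluorescence not abnormally high and integrated response B-score, plate-corrected, over 3 SD above library mean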
PREPL inh: inhibitors of human prolyl oligopeptidase-like enzyme PREPL; Q4J6C6; inhibition, % at 5.96 µM; 0.68% of 320,000 active; AID 2751; recombinant PREPL, fluorescence polarization activity-based probe;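 also: 0% = enzyme with DMSO and 100% = wells lacking enzyme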
Target sequence (Q4J6C6 whole entry, looked up): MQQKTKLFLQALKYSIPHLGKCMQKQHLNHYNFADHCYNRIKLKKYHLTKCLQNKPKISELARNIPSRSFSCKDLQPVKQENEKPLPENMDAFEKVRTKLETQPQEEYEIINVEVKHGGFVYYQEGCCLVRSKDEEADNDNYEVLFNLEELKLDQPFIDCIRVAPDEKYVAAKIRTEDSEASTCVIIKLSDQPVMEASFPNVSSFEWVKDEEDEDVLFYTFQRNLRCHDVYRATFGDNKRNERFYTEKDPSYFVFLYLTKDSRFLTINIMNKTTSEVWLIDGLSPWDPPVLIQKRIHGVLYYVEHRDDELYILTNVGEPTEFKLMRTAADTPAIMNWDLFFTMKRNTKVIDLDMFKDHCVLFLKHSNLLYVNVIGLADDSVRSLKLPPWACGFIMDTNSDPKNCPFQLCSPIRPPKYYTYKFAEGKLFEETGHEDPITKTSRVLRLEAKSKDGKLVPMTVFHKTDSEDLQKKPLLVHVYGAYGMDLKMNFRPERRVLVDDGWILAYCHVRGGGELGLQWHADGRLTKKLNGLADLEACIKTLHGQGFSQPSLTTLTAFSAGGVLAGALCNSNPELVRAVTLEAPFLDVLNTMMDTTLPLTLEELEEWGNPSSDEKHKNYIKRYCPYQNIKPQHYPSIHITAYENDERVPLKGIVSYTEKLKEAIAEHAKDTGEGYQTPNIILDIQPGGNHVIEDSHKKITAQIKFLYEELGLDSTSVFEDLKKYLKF
CHT block: human CHT choline transport inhibition | Q9GZV3 | CHT-expressing cells, membrane potential dye, choline response; active compounds read low | B-score at 10 µM | 0.86% of 310,000 active;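 active = B-score over 3 SD under the library average, and starting fluorescence ratio not unusually high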;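 also: choline stimulus applied at its EC90 after an EC20 pre-addition; B-score computed on integrated fluorescence ratio after choline addition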
AI-2 QS modul: modulators of Vibrio harveyi AI-2 quorum sensing system | Vibrio harveyi JMH597 AI-2 luminescence/OD600 ratio, 9 h; active compounds read low; strain lacks LuxN and CqsS sensors; 0 = neutral-control median | activity change, % at 7.5 µM | 0.4% of 300,000 active | AID 2094; in the data active = activity change below about -75%, passing the limit was not always enough;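 also: luminescence divided by OD600 gain over 9 h not by final OD600 alone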
ALR inh: human ALR oxidase inhibition via reduced H2O2; P55789; purified ALR, DTT oxidation, H2O2 HRP-luminol luminescence; inhibition, % (no concentration beside the values); 3.8% of 290,000 active;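 active = mean replicate inhibition above about 79%, with every replicate also reaching it, limit read from the data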
JMH597 growth: retest Vibrio harveyi JMH597 growth inhibition; shares compounds with AI-2 QS modul; OD600 absorbance, 9 h; lacks LuxN and CqsS sensors; growth inhibition, % at 7.5 µM; 1% of 750 active;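 active = every replicate shows growth inhibition above 50%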
BB721 lum counter: retest counter-screen: BB721 constitutive quorum sensing luminescence decrease; 95% of 750 active; shares compounds with AI-2 QS modul; Vibrio harveyi BB721 luminescence, 9 h; inhibition, % at 7.5 µM;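 active = inhibition above about 80% in every replicate, not just on average, limit read from the data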
BB721 growth rt: retest Vibrio harveyi BB721 growth inhibition; shares compounds with AI-2 QS modul; growth inhibition, % at 7.5 µM; 3% of 750 active; AID 2728; OD600 absorbance, 9 h;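 active = every replicate shows growth inhibition above 50%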
JMH597 AI-2 mod: Vibrio harveyi AI-2 signaling luminescence modulation – JMH597 strain, confirmation | inhibition, % at 7.5 µM | shares compounds with AI-2 QS modul | Vibrio harveyi JMH597 AI-2 quorum sensing luminescence, 9 h; luxN and CqsS knockout, AI-2 only | 97% of 750 active;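 active = every replicate shows more than 75% inhibition of signal versus neutral control wells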
PREPL inh cf: human PREPL inhibition, confirmation | AID 2803 | inhibition, % at 5.96 µM | shares compounds with PREPL inh | 67% of 2,000 active | recombinant PREPL, fluorescence polarization activity probe;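 also: 0% = protein with DMSO and 100% = wells lacking protein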
Numbers without * were called inactive. Sampled rows, rich in hits. Any-hit rate of the full collection: about 5%. Rule as the data show it, unless noted: active = inhibition above about 43%; inactive = the rest.

For CC(C)[C@H]1C(=O)N2CCC[C@H]2[C@]2(O)O[C@](NC(=O)[C@@H]3C=C4c5cccc6[nH]cc(c56)C[C@H]4N(C)C3)(C(C)C)C(=O)N12 the results were CHT allo act inactive, PREPL inh 46*, CHT block inactive, AI-2 QS modul 45 and ALR inh -23.
Screening NCCc1ccccc1 returned CHT allo act inactive, PREPL inh 0, CHT block inactive, AI-2 QS modul 20 and ALR inh -9.
CCC(C)N1C(=O)NC(=O)C2(Cc3c(ccc4ccccc34)N(C)C2)C1=O (stereo not drawn) was read as CHT allo act inactive, PREPL inh 29, CHT block inactive, AI-2 QS modul 17 and ALR inh 93*.
COc1ccc(NC(=O)N2C[C@@H]3C[C@@H](C2)c2cccc(=O)n2C3)c(OC)c1 was read as CHT allo act inactive, PREPL inh -1, CHT block inactive, AI-2 QS modul 7 and ALR inh 1.
`CCOc1ccc2nc(N=Nc3c(O)[nH]c(=S)[nH]c3=O)sc2c1` gave CHT allo act inactive, PREPL inh 4, CHT block inactive, AI-2 QS modul 19 and ALR inh 96*.
Screening Cc1cnc(-n2c(=S)[nH]c3ccccc3c2=O)s1 returned PREPL inh 9 and ALR inh 97*.
Screening CC1(C)C(=O)C=C[C@]2(C)[C@H]3CC[C@@]4(C)[C@H](c5ccoc5)OC(=O)[C@H]5O[C@]54[C@]3(C)[C@H](O)C[C@@H]12 returned CHT allo act inactive, PREPL inh 4, CHT block inactive, AI-2 QS modul 3 and ALR inh -4.
For CCOP(=O)(Oc1ccccc1)c1c([N+](=O)[O-])cc(C(F)(F)F)cc1[N+](=O)[O-] (stereo not drawn) the results were CHT allo act inactive, PREPL inh 8, CHT block inactive, AI-2 QS modul 4 and ALR inh -22.
Screening O=C(COC(=O)c1ccc(O)cc1)Nc1ccc(Cl)cc1C(=O)c1ccccc1 returned CHT allo act inactive, PREPL inh -8, CHT block inactive, AI-2 QS modul 47 and ALR inh 96*.
Cc1cc(C)c2c(c1)-c1cc(C)nn1C(c1cccnc1)N2 (stereo not drawn) was read as CHT allo act inactive, PREPL inh -8, CHT block inactive, AI-2 QS modul 20 and ALR inh 99*.
CCc1ccc(NC(=O)CN2CC(c3ccccc3)CC2=O)cc1 (stereo not drawn) was read as CHT allo act inactive, PREPL inh 0, CHT block inactive, AI-2 QS modul -81*, JMH597 growth 21, BB721 lum counter 88*, BB721 growth rt 10 and JMH597 AI-2 mod 92*.
For CC1=NCCc2c1[nH]c1cc(O)ccc21 the results were CHT allo act inactive, PREPL inh 51*, CHT block inactive, ALR inh 99* and PREPL inh cf 10.
`NP(=O)(OCC(F)(F)F)Oc1ccc(Cl)cc1` (stereo not drawn) gave CHT allo act inactive, PREPL inh 8, CHT block inactive, AI-2 QS modul 10 and ALR inh 1.
For COc1cc2nc(CN3CC=C(c4ccccc4)CC3)[nH]c(=O)c2cc1OC the results were CHT allo act inactive, PREPL inh 26, CHT block inactive, AI-2 QS modul 22 and ALR inh 2.
O=C(Cc1ccccc1)OCC(=O)c1ccccc1 was read as CHT allo act inactive, CHT block inactive, AI-2 QS modul -80*, ALR inh -12, JMH597 growth 19, BB721 lum counter 96*, BB721 growth rt 3 and JMH597 AI-2 mod 97*.
Screening COc1ccc2c(c1)c(C(=O)CN1CCC3(CC1)OCCO3)c(C)n2Cc1ccccc1 returned CHT allo act inactive, PREPL inh 58*, CHT block inactive, AI-2 QS modul 9, ALR inh -3 and PREPL inh cf 49*.
COc1ccc2[nH]cc(C3=CCNCC3)c2c1 was read as CHT allo act inactive, PREPL inh 51*, CHT block inactive, AI-2 QS modul 20 and ALR inh 97*.
`Cc1cccc(N2C(=O)NC(=O)/C(=C/c3ccc(N4CCOCC4)cc3)C2=O)c1` gave CHT allo act inactive, PREPL inh -6, CHT block inactive, AI-2 QS modul 19 and ALR inh 97*.
Screening O=[N+]([O-])c1ccccc1-c1cc(-c2ccccc2)cc(-c2ccccc2)[n+]1Cc1ccccc1Cl returned CHT allo act inactive, PREPL inh 51*, CHT block -5.3*, AI-2 QS modul 13, ALR inh -41 and PREPL inh cf 49*.
`CN1CCN(c2nc3ccccc3o2)CC1` gave CHT allo act inactive, PREPL inh -9, CHT block inactive, AI-2 QS modul 5 and ALR inh 0.
`CN(C)c1ccc(NC(=O)CN2C(=O)CN=C(c3ccccc3)c3cc(Cl)ccc32)cc1` gave CHT allo act inactive, PREPL inh 36, CHT block inactive, AI-2 QS modul 22 and ALR inh 89*.
Screening OCC[N+]12CCC(CC1)C(C(O)(c1ccccc1)c1ccccc1)C2 (stereo not drawn) returned CHT allo act inactive, PREPL inh 15, CHT block inactive, AI-2 QS modul 18 and ALR inh -3.
For Cc1ccc(-c2nc3ccc(Cl)cc3n2OC(=O)N(C)C)cc1 the results were CHT allo act inactive, PREPL inh 0, CHT block inactive, AI-2 QS modul 31 and ALR inh -4.
Screening C/C1=C\[C@@H](C)C/C=C/[C@H]2[C@@H]3O[C@]3(C)[C@@H](C)[C@H]3[C@H](Cc4c[nH]c5ccccc45)NC(=O)[C@]32C(=O)/C=C/C(=O)[C@@H]1O returned CHT allo act inactive, PREPL inh 12, CHT block inactive, AI-2 QS modul 31 and ALR inh 1.
Screening C=CCN1C(=O)NC(=O)/C(=C/c2cc3c4c(c2)CCCN4CCC3)C1=O returned CHT allo act inactive, PREPL inh 8, CHT block inactive, AI-2 QS modul 18 and ALR inh 99*.
